Screening results: PubChem, Broad Institute
Sampled rows, rich in hits. Any-hit rate of the full collection: about 6.8%.
C diff growth: C. difficile growth inhibitors, primary screen, HTS; Clostridium difficile clinical isolate growth, OD600, 24 h; hits give low values; AID 1259249, 2017; 86,000 tested, 0.25% active; growth activity, negative = inhibition, % at 16 µg/mL (by protocol);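 active = mean growth activity at or below -80% and every replicate also at or below -80%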;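 note: 0% = DMSO wells and -100% = levofloxacin 16 µg/mL wells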
T cruzi growth: T. cruzi intracellular proliferation inhibitors, primary screen, cell-based, beta-gal Tulahuen parasites, NIH3T3 host, luminescence; T. cruzi beta-gal in NIH3T3, GalScreen luminescence, 90 h; inhibition, % at 8.34 µM; 77,000 tested, 5.9% active;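 active = mean inhibition above about 93%, with at least 55% of replicates each passing it, limit read from the data, passing the limit was not always enough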
Pf Dd2 growth: P. falciparum Dd2 growth inhibitors, primary screen, SYBR Green fluorescence, single dose replicates | 72 h; hits give low values | activity change, % at 10 µM | 94,000 tested, 2.3% active; in the data active = activity change below about -80%
The depositor's hits bear a star; / = not tested or not shown.

SMILES | C diff growth | T cruzi growth | Pf Dd2 growth
C[C@H](CO)N1C[C@H](C)[C@H](CN(C)S(=O)(=O)c2cccc(F)c2)Oc2ncc(C#Cc3ccccc3)cc2C1=O | / | 39.2 | -71.7
COc1ccc2c3c(n(C)c2c1)[C@@H](CO)N(Cc1ccc(F)cc1)CC31CCN(CC2CC2)CC1 | -0.4 | / | -86.5*
COc1ccc2c3c(n(C)c2c1)[C@@H](CO)NCC31CCN(Cc2ccccc2F)CC1 | 8.7 | / | -78.0
C[C@H](CO)N1C[C@H](C)[C@H](CN(C)C(=O)C2CCCCC2)OCCCC[C@H](C)Oc2ccc(NS(C)(=O)=O)cc2C1=O | -0.6 | 31.9 | -12.6
CNC(=O)C[C@H]1CC[C@@H]2[C@H](COC[C@H](O)CN2C(=O)Nc2ccc(Cl)c(Cl)c2)O1 | -7.2 | 25.4 | -11.9
Cc1ccccc1-c1ccc([C@@H]2[C@H](CO)N3CCCCN(C(=O)Nc4cccc(F)c4)C[C@@H]23)cc1 | -95.5* | 52.4 | -36.2
Cn1cnc(S(=O)(=O)N2CC[C@@H]3[C@H]2c2cc(-c4ccc(F)cc4)ccc2N[C@@H]3CO)c1 | -6.2 | 62.0 | -12.1
COc1ccc2c3c([nH]c2c1)[C@H](CO)N(C(=O)Nc1ccc(F)cc1)CC31CN(S(=O)(=O)c2cccs2)C1 | / | / | 8.0
C[C@@H]1CCCCO[C@H](CN(C)C(=O)Nc2ccc3c(c2)OCO3)[C@H](C)CN([C@H](C)CO)C(=O)c2cc(NC(=O)Cc3ccccc3)ccc2O1 | 0.8 | 73.8 | -82.2*
Cc1nn(C)cc1NC(=O)C[C@@H]1CC[C@@H]2[C@@H](COc3ccc(NC(=O)NC(C)C)cc3C(=O)N2C)O1 | -3.2 | 15.2 | 6.2
O=C(c1cccc(F)c1)N1CCCCN2[C@H](CO)[C@@H](c3ccc(-c4ccccc4)cc3)[C@H]2C1 | 8.2 | 70.2 | 7.7
O=C(C[C@H]1CC[C@H]2[C@@H](COC[C@H](O)CN2C(=O)Nc2ccc(Cl)c(Cl)c2)O1)NC1CCC1 | -92.3* | -31.6 | /
C[C@H](CO)N1C[C@H](C)[C@@H](CN(C)CC2CC2)Oc2cc(-c3cccc(C#N)c3)ccc2S1(=O)=O | 3.2 | 65.0 | -39.8
CN1CCN(C(=O)C[C@H]2C[C@@H]3c4cc(NC(=O)CC5CC5)ccc4O[C@@H]3[C@H](CO)O2)CC1 | 3.5 | -3.2 | 6.0
C[C@H](CO)N1C[C@H](C)[C@@H](CN(C)C(=O)Cc2ccccc2)Oc2cc(C#CC3CCCC3)ccc2S1(=O)=O | -1.2 | / | -24.5
O=C(C1CCCC1)N1CC(=O)N2[C@H](CO)[C@H](c3ccc(-c4cccnc4)cc3)[C@H]2C1 | -5.5 | / | -90.5*
COc1ccc(NC(=O)N(C)C[C@@H]2Oc3ccc(NC(=O)Cc4ccccc4)cc3CC(=O)N([C@H](C)CO)C[C@@H]2C)cc1 | -6.3 | 29.0 | -9.8
COc1ccc(NC(=O)Nc2ccc3c(c2)CC(=O)N([C@@H](C)CO)C[C@H](C)[C@@H](CN(C)C(=O)Nc2ccc(C(F)(F)F)cc2)O3)cc1 | -8.5 | 2.9 | -17.2
COc1ccc(CNC(=O)C[C@H]2C=C[C@H](NC(=O)CN(C)C)[C@@H](CO)O2)cc1 | -1.7 | -2.2 | 1.6
Cc1ccc(S(=O)(=O)N(C)C[C@@H]2OCc3ccccc3-c3ccccc3C(=O)N([C@H](C)CO)C[C@@H]2C)cc1 | / | 48.1 | -77.6
N#Cc1cccc(-c2ccc3c(c2)[C@@H]2[C@@H](CCN2S(=O)(=O)c2ccccc2)[C@H](CO)N3)c1 | -3.1 | 82.8 | 4.0
CCCN(C)C[C@H]1OCCCC[C@@H](C)Oc2ccc(NS(=O)(=O)c3ccc(C)cc3)cc2C(=O)N([C@H](C)CO)C[C@H]1C | 20.5 | 75.2 | -89.3*
COc1ccc(NC(=O)Nc2ccc3c(c2)CC(=O)N([C@@H](C)CO)C[C@@H](C)[C@@H](CN(C)C(=O)Nc2c(C)noc2C)O3)cc1 | -6.2 | 22.4 | 2.7
Cc1ccc(S(=O)(=O)N(C)C[C@@H]2OCCCC[C@H](C)Oc3ccc(NS(=O)(=O)c4ccc(Cl)cc4)cc3C(=O)N([C@H](C)CO)C[C@H]2C)cc1 | 2.3 | 91.4 | -50.3
C[C@H](CO)N1C[C@H](C)[C@@H](CN(C)S(=O)(=O)c2ccc(Cl)cc2)Oc2ccc(NS(=O)(=O)c3cn(C)cn3)cc2CC1=O | -6.4 | -1.9 | 18.1
SMILES | C diff growth | T cruzi growth | Pf Dd2 growth
C[C@@H]1CCCCO[C@H](CN(C)C(=O)Nc2ccc3c(c2)OCO3)[C@@H](C)CN([C@H](C)CO)C(=O)c2cc(NC(=O)Cc3ccccc3)ccc2O1 | -2.9 | 37.9 | -31.9
CCCNC(=O)[C@H]1[C@H](CO)[C@H]2Cn3c(ccc(-c4ccccc4)c3=O)[C@H]2N1C(=O)C1CC1 | -3.9 | / | 17.2
C[C@@H]1CCCCO[C@H](CN(C)C)[C@@H](C)CN([C@@H](C)CO)C(=O)c2cc(NC(=O)CCC(F)(F)F)ccc2O1 | -2.0 | 69.1 | 30.8
C[C@@H]1CCCCO[C@@H](CN(C)Cc2ccc3c(c2)OCO3)[C@H](C)CN([C@H](C)CO)C(=O)c2cc(N(C)C)ccc2O1 | 0.8 | -28.8 | 2.1
C[C@H]1CN([C@@H](C)CO)C(=O)c2cc(NC(=O)Cc3cn(C)c4ccccc34)ccc2O[C@@H]1CN(C)Cc1ccc(C(F)(F)F)cc1 | 6.4 | 93.1 | -41.1
C[C@@H]1CN([C@H](C)CO)C(=O)c2cc(Br)cnc2O[C@@H]1CN(C)CC1CCOCC1 | 1.7 | 29.7 | 25.3
O=C(O)C[C@H]1CC[C@@H](NC(=O)Nc2cc(F)ccc2F)[C@@H](CO)O1 | 3.0 | / | -1.2
COc1ccc(-c2ccccc2[C@H]2[C@@H](CO)N(C(=O)C3CCOCC3)[C@H]2C#N)cc1 | -5.0 | / | -86.8*
O=C(C1CC1)N1CC(=O)N2[C@H](CO)[C@H](c3ccc(-c4ccccc4F)cc3)[C@H]2C1 | -11.7 | / | -50.8
COc1ccc(NC(=O)N(C)C[C@H]2OCCCC[C@H](C)Oc3ccc(NC(=O)Nc4cccc5ccccc45)cc3C(=O)N([C@@H](C)CO)C[C@H]2C)cc1 | 2.1 | -16.2 | -84.9*
Cc1ccc(-c2ccc([C@@H]3[C@H](CO)N4CCCCN(C(=O)Nc5cccc(F)c5)C[C@@H]34)cc2)cc1 | -97.9* | 80.7 | -42.3
COc1ccccc1C#Cc1ccc2c(c1)[C@@H]1[C@@H](CCN1C(=O)CN1CCOCC1)[C@@H](CO)N2 | -6.4 | 46.3 | -13.6
Cc1ccc(-c2ccc3c(c2)O[C@H](CN(C)C)[C@H](C)CN([C@@H](C)CO)S3(=O)=O)cc1 | 0.0 | 11.8 | 7.7
CCc1cnc(N2[C@H](C#N)[C@H](c3ccccc3)[C@@H]2CO)s1 | 1.1 | -5.8 | 21.9
COCc1cn([C@@H]2C[C@@H]3O[C@@H](CO)CC[C@@H]3O[C@@H]2CCc2ccc(-c3ccc(OC)cc3)cc2)nn1 | -8.2 | / | -83.7*
